Some test systems named below: NCI-H23 lung; NCI-H226 lung; NCI-H322M lung; NCI-H460 lung; HOP-92 NSCLC; NCI-H522 lung; 786-0 renal; COLO 205 colon; DU-145 prostate; K-562 leukemia; MALME-3M melanoma; MDA-MB-231 breast; RXF 393 renal; SF-268 CNS; SF-295 CNS; SF-539 CNS; UACC-257 melanoma; M14 melanoma; A549/ATCC NSCLC; HOP-62 NSCLC.
Test in all cases: NCI-60 one-dose screen, 48 h (100 = growth as untreated, 0 = no growth, -100 = all killed)
Holding throughout (details): 10 µM unless noted

Compounds without any hit were thinned out: in the full panel of roughly 83,000, 20% have a hit.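 The endpoint reported here, percent growth, reads 100 for growth as untreated, 0 for no net growth and -100 for all cells dead.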 A number with no mark means an inactive call. Active and inactive are the calls of the source. The calls were made as follows: active = growth percent below 10; inactive = the rest.

As to `N=C(N)c1ccc(-c2cc(Cl)cc(Cl)c2)cn1`, the growth in the experiment on NCI-H23 lung was 97.6%; with NCI-H226 lung, 82.4%; with NCI-H322M lung, 94%; with NCI-H460 lung, 96.9%; in the experiment with HOP-92 NSCLC it was 59.3%; with NCI-H522 lung it was 90.1%. The growth in the experiment on 786-0 renal was 95.3%; with COLO 205 colon, 19.5%; with DU-145 prostate it was 99.5%; in the experiment with K-562 leukemia it was 17.5%; in the experiment on MALME-3M melanoma it was 95.8%; with MDA-MB-231 breast, 85.6%. The growth in the experiment on RXF 393 renal was 41.5%; in the experiment on SF-268 CNS it was 84.9%; in the experiment with SF-295 CNS, 98.2%; in the experiment on SF-539 CNS it was 89.6%; in the experiment on UACC-257 melanoma, 102%; in the experiment on M14 melanoma, 96.4%.
Take `O=C(Nc1cccc(-n2cc(-c3ccncc3)c(-c3ccc(Cl)c(O)c3)n2)c1)Nc1ccc(Cl)c(Cl)c1`: the growth in the experiment with NCI-H23 lung was 13.5%; in the experiment on NCI-H226 lung, 24.7%; with NCI-H322M lung, 40.6%; in the experiment on HOP-92 NSCLC, -20.2% (active); in the experiment with NCI-H522 lung, -6.8% (active); with A549/ATCC NSCLC, 4.51% (active). The growth in the experiment with 786-0 renal was 30.1%; in the experiment on COLO 205 colon, 30.2%; in the experiment with DU-145 prostate, 25.9%; with K-562 leukemia, 11.4%; in the experiment on MALME-3M melanoma it was 10.3%; in the experiment with MDA-MB-231 breast, -0.72% (active). Also, the growth is 4.46% (active) with RXF 393 renal; 29.1% in the experiment on SF-268 CNS; 37% in the experiment with SF-539 CNS; -17.3% (active) in the experiment with UACC-257 melanoma; 17.2% in the experiment with M14 melanoma.
As to `COc1ccc(Nc2[nH]n3c(=O)cc(-c4ccccc4)nc3c2C(=O)Nc2ccc(C)cc2)c(OC)c1`, the growth in the experiment with NCI-H23 lung is 88.7%; with NCI-H226 lung it was 87.4%; with NCI-H322M lung, 81.5%; with NCI-H460 lung it was 111%; with HOP-92 NSCLC it was 68.9%; in the experiment with NCI-H522 lung, 78.2%. In addition, the growth in the experiment on 786-0 renal is 92.7%; in the experiment with COLO 205 colon, 98%; in the experiment with DU-145 prostate, 118%; in the experiment on K-562 leukemia it was 68.4%; in the experiment on MALME-3M melanoma, 91.6%; in the experiment with MDA-MB-231 breast it was 86.2%. Further, the growth with RXF 393 renal was 92.1%; in the experiment with SF-268 CNS it was 96.2%; with SF-295 CNS, 95.7%; with SF-539 CNS, 81%; with UACC-257 melanoma, 85.4%; with M14 melanoma it was 95.6%.
Turning to `N#Cc1c(-c2ccccc2)nc(SCC(=O)N2CCN(c3ccccc3)CC2)[nH]c1=O`, the growth in the experiment with NCI-H23 lung was 96.4%; in the experiment with NCI-H226 lung, 108%; in the experiment on NCI-H322M lung, 95.8%; in the experiment on NCI-H460 lung it was 110%; in the experiment with HOP-92 NSCLC, 85%; in the experiment with NCI-H522 lung, 85.2%. In addition, the growth in the experiment with A549/ATCC NSCLC is 96.6%; with 786-0 renal it was 97.9%; in the experiment on COLO 205 colon it was 103%; in the experiment on DU-145 prostate, 120%; in the experiment with K-562 leukemia it was 112%; in the experiment with MALME-3M melanoma it was 94.9%. Besides, the growth in the experiment on MDA-MB-231 breast is 115%; with RXF 393 renal, 104%; in the experiment on SF-268 CNS, 111%; with SF-295 CNS, 102%; with SF-539 CNS, 99.2%; in the experiment on UACC-257 melanoma, 89.2%. Moreover, the growth in the experiment with M14 melanoma is 96.7%.
For the compound `COc1ccc(-c2c(N)n[nH]c2-c2cc3c(c(OC)c2OC)OCO3)cc1`, the growth was 96.8% in the experiment on NCI-H23 lung; 99.9% with NCI-H226 lung; 100% in the experiment with NCI-H322M lung; 105% in the experiment on NCI-H460 lung; 87.2% in the experiment with HOP-92 NSCLC; 81.5% in the experiment on NCI-H522 lung. Also, the growth with A549/ATCC NSCLC was 97.1%; in the experiment on 786-0 renal it was 105%; in the experiment with COLO 205 colon, 101%; with DU-145 prostate it was 108%; in the experiment on K-562 leukemia, 98.4%; with MALME-3M melanoma, 97.8%. Besides, the growth with MDA-MB-231 breast is 83.7%; with RXF 393 renal, 108%; in the experiment with SF-268 CNS, 99.1%; in the experiment on SF-295 CNS it was 102%; with SF-539 CNS it was 93.1%; with UACC-257 melanoma, 98.7%. Also, the growth in the experiment on M14 melanoma was 101%.
Consider `COC(=O)c1nc(-c2ccccc2)oc1S(=O)(=O)N1CCN(c2cccc(Cl)c2)CC1`, for which the growth in the experiment with NCI-H23 lung is 97.4%; with NCI-H226 lung it was 93.9%; in the experiment on NCI-H322M lung, 86.7%; in the experiment with NCI-H460 lung it was 82.2%; with HOP-92 NSCLC, 48.2%; in the experiment with NCI-H522 lung, 53.9%. For the same compound, the growth is 88.7% in the experiment on A549/ATCC NSCLC; 57% in the experiment with 786-0 renal; 82.5% with COLO 205 colon; 92.7% with DU-145 prostate; 38.8% in the experiment with K-562 leukemia; 100% with MALME-3M melanoma. Moreover, the growth in the experiment on MDA-MB-231 breast was 73.5%; in the experiment on RXF 393 renal, 84%; with SF-268 CNS, 80.7%; in the experiment with SF-295 CNS, 90.8%; in the experiment on SF-539 CNS it was 105%; with UACC-257 melanoma, 80.2%. In addition, the growth with M14 melanoma is 86.9%.
Consider `COc1cc(C2NN=C3c4ccccc4CCC32)cc(OC)c1OC` (centres undefined), for which the growth was 62.6% with NCI-H226 lung; 88% in the experiment with NCI-H322M lung; 82.3% in the experiment with HOP-62 NSCLC; 91.3% in the experiment with NCI-H460 lung; 62.4% in the experiment on HOP-92 NSCLC; 81.2% in the experiment with NCI-H522 lung. Besides, the growth with A549/ATCC NSCLC was 42%; in the experiment on 786-0 renal it was 93.9%; in the experiment on COLO 205 colon, 89.3%; in the experiment on DU-145 prostate, 92.5%; in the experiment with K-562 leukemia it was 42.8%; in the experiment on MALME-3M melanoma it was 48.6%. Further, the growth in the experiment on MDA-MB-231 breast was 48.4%; in the experiment with RXF 393 renal it was 87.2%; in the experiment on SF-268 CNS, 84%; in the experiment on SF-295 CNS it was 102%; with SF-539 CNS, 85.4%; with UACC-257 melanoma it was -36.4% (active).
On to `O=C(/C=C\c1cccc([N+](=O)[O-])c1)/C=C/c1cccc([N+](=O)[O-])c1`, for which the growth was 92.3% with NCI-H23 lung; 105% in the experiment with NCI-H226 lung; 98.2% with NCI-H322M lung; 93.5% with NCI-H460 lung; 84.3% in the experiment with HOP-92 NSCLC; 88.2% in the experiment on NCI-H522 lung. Further, the growth with A549/ATCC NSCLC is 97.1%; with 786-0 renal, 86.3%; with COLO 205 colon, 103%; in the experiment on DU-145 prostate it was 93.1%; in the experiment with K-562 leukemia, 70.5%; in the experiment with MALME-3M melanoma, 110%. Further, the growth was 90.1% in the experiment with MDA-MB-231 breast; 79.6% in the experiment on RXF 393 renal; 78.5% with SF-268 CNS; 100% with SF-295 CNS; 101% in the experiment on SF-539 CNS; 90.2% with UACC-257 melanoma.
As to `C=C(C)[C@@H]1C[C@@H]2Cc3cc(F)ccc3N1O2`, the growth in the experiment with NCI-H23 lung is 96.6%; with NCI-H226 lung, 99.1%; in the experiment with NCI-H322M lung it was 104%; with NCI-H460 lung, 102%; with HOP-92 NSCLC it was 56.1%; in the experiment on NCI-H522 lung, 91.3%. For the same compound, the growth was 97.9% with A549/ATCC NSCLC; 103% in the experiment on 786-0 renal; 106% with COLO 205 colon; 114% with DU-145 prostate; 83% with MALME-3M melanoma; 99.8% in the experiment on MDA-MB-231 breast. The growth with RXF 393 renal was 108%; with SF-268 CNS, 101%; with SF-295 CNS, 106%; with SF-539 CNS, 95.6%; in the experiment on UACC-257 melanoma, 99.1%; in the experiment on M14 melanoma, 95.5%.

The record behind these values is PubChem BioAssay (NCI).
